Unmarked numbers belong to inactive results. Records with an inconclusive call do not appear. Calls of active or inactive are those of the source. Unless noted, calls come from the whole dose curve; as a rule, active = well fitted curve in either direction with a large enough effect (not every such curve was filed as active); inconclusive = small, poorly fitted or top-dose-only effect, or another doubt; inactive = flat fitted curve, though single readings scatter.
Columns and labels:
[1] = biological target: Lysosomal acid glucosylceramidase (Homo sapiens) (UniProt P04062); experiment: Glucocerebrosidase-p2 (AID 348; in the data active = potency below about 10 µM; note: potency is the fitted concentration of half-maximal effect); settings: purified GBA, blue fluorogenic substrate, 40 min
How it was run: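 Normal human glucocerebrosidase (0.2 nM) with blue fluorogenic substrate (80 uM final) in citrate/phosphate pH 5.9 with 10mM sodium taurocholate, 0.01% tween-20; 40 min RT, NaOH/glycine stop; fluorescence Ex 365/Em 440; AC50 from a titration from 0.6 nM upwards.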

[2] = AP1 Signaling Pathway (AID 357); settings: ME-180 AP-1-bla reporter, EGF-induced, beta-lactamase ratio, 5 h; at 7.69 µM (top of the series) unless noted;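 note: ME-180 reporter cells stimulated with EGF at its EC50 level; % is set by controls: 0 for no effect and ±100 for the full control effect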
How it was run: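 First, ME-180 AP-1-bla cells were cultured overnight at 37 °C in low-serum Opti-MEM. Next, titrated compounds with EC50 EGF were incubated 5 hours. Finally, CCF4 was added for 2.5 hours and the 460/530 nm ratio recorded.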

[3] = biological target: Cytochrome P450 1A2 (Homo sapiens) (UniProt P05177); experiment: p450-cyp1a2 (AID 410; calls by dose curve; note: potency is the fitted concentration of half-maximal effect;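 for activity change, negative = inhibition: -100% = full effect of reference inhibitor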); settings: recombinant CYP1A2, luciferin-ME demethylation, luminescence; series mostly up to 11.4 µM
How it was run: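 Read-out is luminescence from luciferin produced by CYP1A2 demethylation of Luciferin-ME (100uM, at Km). Detection reagent stopped the 60 min NADPH-dependent reaction; signals were normalized to 57 uM furafylline.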

[4] = NFAT Signaling Pathway (AID 444); settings: Jurkat NFAT-bla M1, carbachol, beta-lactamase ratio, 5 h; at 7.69 µM (top of the series) unless noted;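 note: carbachol stimulus at about its EC50 of 1 µM final; % is set by controls: 0 for no effect and ±100 for the full control effect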
How it was run: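 Read-out: CCF4 FRET ratio (460 nm/530 nm) after 1 h RT dye loading, used for %activity and AC50 from titration series. Cells: Jurkat NFAT-β-lactamase/M1 line, treated with compound plus 1 uM carbachol for 5 h, 37 °C.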

[5] = Stat Signaling Pathway (AID 446); settings: ME-180 (cervical carcinoma) SIE beta-lactamase reporter, IL-6 stimulated, 5 h; at 7.69 µM (top of the series) unless noted;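 note: ME-180 cervical cancer cells given 40 pM IL-6 alongside compound; SIE-controlled beta-lactamase reporter measured as 460/530 nm FRET emission ratio; % is set by controls: 0 for no effect and ±100 for the full control effect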
How it was run: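 FRET read-out (405 nm excitation, 460/530 nm emission) of a beta-lactamase reporter under a STAT-inducible element in ME-180 cervical carcinoma cells. Cells with compound receive 40 pM IL-6 for 5 h. Values are normalised to AC90 stimulation and AC90 JAK-inhibitor controls.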

[6] = biological target: Glucocorticoid receptor (Homo sapiens) (UniProt P04150); experiment: GR-GFP Redistribution (AID 450;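 active = compounds whose dose series gives a full or clear partial fitted curve of increased nuclear translocation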; note: potency is the fitted concentration of half-maximal effect); settings: U2OS GR-GFP nuclear translocation, laser cytometry, 2 h
[7] = biological target: Glucocorticoid receptor (Homo sapiens) (UniProt P04150); experiment: GR-EFC Redistribution (AID 451; calls by dose curve; note: potency is the fitted concentration of half-maximal effect); settings: CHO-K1 GR-EFC translocation, beta-gal luminescence, 2 h
How it was run: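 Translocation of GR-ED fusion to nuclear EA restores b-gal, read by luminescence after 1 h room-temperature detection. Engineered CHO-K1 biosensor cells, 1,000/well, exposed 2 h at 37 C to titrations up to 46 uM final.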

[8] = biological target: Mitogen-activated protein kinase 10 (Mus musculus) (UniProt Q61831); experiment: JNK3 AlphaScreen Assay (AID 530); settings: JNK3 lysate, c-Jun phosphorylation; series mostly up to 11.4 µM;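 note: kinase came from lysate of stimulated human HepG2 cells; signal reports phosphorylation of biotinylated GST-cJun 1-79 at Ser73 with 10 µM ATP; % is set by controls: 0 for no effect and ±100 for the full control effect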
How it was run: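 Kinase buffer: 20 mM Tris-HCl pH 7.6, 10 mM MgCl2, 1 mM DTT, 0.1 mM Na3VO4, 0.01% Tween-20; ATP 10 uM. Substrate biotin-GST-cJun(1-79), enzyme from activated HepG2 lysates. Detection by Ser73 phospho-antibody AlphaScreen.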

[9] = biological target: 3',5'-cyclic-AMP phosphodiesterase 4B (Homo sapiens) (UniProt Q07343); experiment: qHTS Assay for Inhibitors of PDE-IV (AID 607; active = well fitted activation curve with a large enough effect in the main read-out, with a control signal flat, not every such curve was filed as active; note: % of control where 0% means no effect); settings: HEK293 ACTOne CNG channel cells, membrane potential fluorescence; series mostly up to 22.9 µM
How it was run: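 Cell-based read-out of cAMP via a modified cyclic nucleotide-gated channel and membrane potential dye (535/590 nm) in HEK293 cells expressing PDE4 endogenously. Compounds tested up to 22.9 uM final; 100 uM RO 20-1724 reference.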

[10] = biological target: Cytochrome P450 3A4 (Homo sapiens) (UniProt P08684); experiment: qHTS Assay for Activators of Cytochrome P450 3A4 (AID 885; active = well fitted curve in the direction sought with a large enough effect; an effect the other way counts as inactive or inconclusive; note: nearly all actives have a fitted effect of over 65% in size); settings: recombinant CYP3A4, Luciferin-PPXE luminescence, 60 min; series mostly up to 11.4 µM
How it was run: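 Luminescent readout of luciferin formed from 25 uM Luciferin-PPXE (KM level) by 20 nM CYP3A4 in 200 mM KPO4, with 60 min NADPH-driven reaction at room temperature after 10 min compound exposure. Ketoconazole (57 uM) defined 100% inhibition.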

[11] = biological target: Cytochrome P450 3A4 (Homo sapiens) (UniProt P08684); experiment: qHTS Assay for Inhibitors and Substrates of Cytochrome P450 3A4 (AID 884; active = well fitted curve in the direction sought with a large enough effect; an effect the other way counts as inactive or inconclusive; note: potency is the fitted concentration of half-maximal effect; nearly all actives have a fitted effect of over 50% in size); settings: recombinant CYP3A4, Luciferin-PPXE luminescence; series mostly up to 57.1 µM
How it was run: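 Luminescent readout of luciferin produced by CYP3A4 (20 nM) dealkylation of Luciferin-PPXE, 25 uM (its KM). NADPH-driven reaction ran 60 min at RT after 10 min compound preincubation; data scaled to 57 uM ketoconazole as 100% inhibition.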

[12] = biological target: Cytochrome P450 2C19 (Homo sapiens) (UniProt P33261); experiment: qHTS Assay for Inhibitors and Substrates of Cytochrome P450 2C19 (AID 899; active = well fitted curve in the direction sought with a large enough effect; an effect the other way counts as inactive or inconclusive; note: potency is the fitted concentration of half-maximal effect; nearly all actives have a fitted effect of over 60% in size); settings: recombinant CYP2C19, luciferin-H EGE luminescence; series mostly up to 11.4 µM
How it was run: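 Luminescence readout of luciferin formed from 10uM Luciferin-H EGE (KM level) by 5 nM CYP2C19 in 50mM KPO4. 60 min NADPH-driven reaction at 37C after 10 min compound preincubation; data scaled to 57uM ketoconazole inhibition.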

Sequence of Cytochrome P450 2C19 (Homo sapiens) (P33261 whole entry, looked up): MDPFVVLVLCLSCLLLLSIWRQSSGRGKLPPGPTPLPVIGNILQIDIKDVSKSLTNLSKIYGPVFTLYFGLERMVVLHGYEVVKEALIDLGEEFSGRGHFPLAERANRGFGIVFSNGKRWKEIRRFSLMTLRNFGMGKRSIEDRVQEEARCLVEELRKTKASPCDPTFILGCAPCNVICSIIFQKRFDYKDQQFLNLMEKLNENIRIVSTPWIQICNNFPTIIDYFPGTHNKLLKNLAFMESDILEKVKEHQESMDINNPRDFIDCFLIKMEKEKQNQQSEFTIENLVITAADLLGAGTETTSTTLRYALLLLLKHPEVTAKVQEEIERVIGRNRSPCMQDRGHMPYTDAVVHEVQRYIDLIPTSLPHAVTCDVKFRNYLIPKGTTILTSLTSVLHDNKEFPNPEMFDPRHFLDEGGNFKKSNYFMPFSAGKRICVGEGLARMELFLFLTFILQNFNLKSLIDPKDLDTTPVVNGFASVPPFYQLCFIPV
Sequence of Lysosomal acid glucosylceramidase (Homo sapiens) (P04062 whole entry, looked up): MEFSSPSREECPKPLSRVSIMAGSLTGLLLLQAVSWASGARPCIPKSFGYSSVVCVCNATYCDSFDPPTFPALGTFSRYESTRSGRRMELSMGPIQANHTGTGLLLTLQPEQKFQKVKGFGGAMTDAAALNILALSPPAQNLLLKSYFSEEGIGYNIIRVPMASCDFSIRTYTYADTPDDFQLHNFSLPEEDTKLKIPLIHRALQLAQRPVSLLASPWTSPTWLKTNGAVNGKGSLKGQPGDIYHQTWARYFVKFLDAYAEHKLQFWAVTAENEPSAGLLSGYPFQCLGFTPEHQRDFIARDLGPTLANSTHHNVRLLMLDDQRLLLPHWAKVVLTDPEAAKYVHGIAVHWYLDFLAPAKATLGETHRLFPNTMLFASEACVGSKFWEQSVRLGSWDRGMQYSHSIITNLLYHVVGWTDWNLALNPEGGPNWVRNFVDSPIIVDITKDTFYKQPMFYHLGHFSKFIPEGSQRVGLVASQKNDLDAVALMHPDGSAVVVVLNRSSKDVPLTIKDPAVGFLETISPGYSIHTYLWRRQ
Sequence of Cytochrome P450 3A4 (Homo sapiens) (P08684 whole entry, looked up): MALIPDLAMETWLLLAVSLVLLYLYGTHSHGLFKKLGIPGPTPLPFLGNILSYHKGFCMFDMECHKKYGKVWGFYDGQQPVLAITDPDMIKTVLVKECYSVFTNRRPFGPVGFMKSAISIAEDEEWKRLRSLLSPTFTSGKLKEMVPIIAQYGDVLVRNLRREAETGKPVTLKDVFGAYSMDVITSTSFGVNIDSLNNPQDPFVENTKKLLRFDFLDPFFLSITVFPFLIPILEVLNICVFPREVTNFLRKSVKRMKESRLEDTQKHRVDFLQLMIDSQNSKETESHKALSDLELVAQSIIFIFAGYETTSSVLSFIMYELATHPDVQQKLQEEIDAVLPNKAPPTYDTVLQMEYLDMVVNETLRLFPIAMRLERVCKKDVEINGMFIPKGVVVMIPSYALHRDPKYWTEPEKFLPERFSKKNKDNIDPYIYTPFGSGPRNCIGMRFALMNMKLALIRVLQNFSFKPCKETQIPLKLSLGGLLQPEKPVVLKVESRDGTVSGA
Sequence of Cytochrome P450 1A2 (Homo sapiens) (P05177 whole entry, looked up): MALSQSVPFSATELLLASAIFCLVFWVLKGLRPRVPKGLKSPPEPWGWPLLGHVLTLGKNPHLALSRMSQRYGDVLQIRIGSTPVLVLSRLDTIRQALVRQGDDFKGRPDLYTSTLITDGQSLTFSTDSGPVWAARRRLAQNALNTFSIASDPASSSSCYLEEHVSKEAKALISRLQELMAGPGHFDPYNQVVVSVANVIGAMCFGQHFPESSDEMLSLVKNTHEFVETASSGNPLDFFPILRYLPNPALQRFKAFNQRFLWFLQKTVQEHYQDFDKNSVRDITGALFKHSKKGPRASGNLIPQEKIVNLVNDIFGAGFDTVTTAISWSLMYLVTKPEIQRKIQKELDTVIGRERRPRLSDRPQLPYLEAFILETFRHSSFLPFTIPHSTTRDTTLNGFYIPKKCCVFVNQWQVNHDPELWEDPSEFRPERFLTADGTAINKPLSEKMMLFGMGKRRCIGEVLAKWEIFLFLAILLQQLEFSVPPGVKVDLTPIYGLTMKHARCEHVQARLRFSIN
Sequence of 3',5'-cyclic-AMP phosphodiesterase 4B (Homo sapiens) (Q07343 whole entry, looked up): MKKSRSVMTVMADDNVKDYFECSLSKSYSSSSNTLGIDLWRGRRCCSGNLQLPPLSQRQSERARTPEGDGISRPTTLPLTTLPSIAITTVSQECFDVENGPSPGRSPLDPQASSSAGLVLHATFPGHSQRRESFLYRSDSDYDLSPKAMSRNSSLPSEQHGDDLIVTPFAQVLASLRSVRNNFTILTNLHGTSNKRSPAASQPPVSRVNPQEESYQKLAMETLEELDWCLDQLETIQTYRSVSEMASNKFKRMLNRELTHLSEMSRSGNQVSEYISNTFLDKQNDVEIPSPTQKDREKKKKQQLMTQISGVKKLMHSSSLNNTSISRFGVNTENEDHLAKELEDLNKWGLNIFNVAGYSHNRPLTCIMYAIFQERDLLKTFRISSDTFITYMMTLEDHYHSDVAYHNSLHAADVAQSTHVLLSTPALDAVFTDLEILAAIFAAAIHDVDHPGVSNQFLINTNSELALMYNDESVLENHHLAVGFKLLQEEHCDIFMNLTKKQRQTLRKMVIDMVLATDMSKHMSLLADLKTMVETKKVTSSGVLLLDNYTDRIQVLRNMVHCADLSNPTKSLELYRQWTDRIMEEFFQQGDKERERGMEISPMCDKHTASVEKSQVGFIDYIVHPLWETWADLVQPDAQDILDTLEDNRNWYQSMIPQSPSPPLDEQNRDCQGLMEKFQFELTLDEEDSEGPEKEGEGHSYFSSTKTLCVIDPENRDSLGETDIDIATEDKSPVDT
Sequence of Glucocorticoid receptor (Homo sapiens) (P04150 whole entry, looked up, the tested form may be a part): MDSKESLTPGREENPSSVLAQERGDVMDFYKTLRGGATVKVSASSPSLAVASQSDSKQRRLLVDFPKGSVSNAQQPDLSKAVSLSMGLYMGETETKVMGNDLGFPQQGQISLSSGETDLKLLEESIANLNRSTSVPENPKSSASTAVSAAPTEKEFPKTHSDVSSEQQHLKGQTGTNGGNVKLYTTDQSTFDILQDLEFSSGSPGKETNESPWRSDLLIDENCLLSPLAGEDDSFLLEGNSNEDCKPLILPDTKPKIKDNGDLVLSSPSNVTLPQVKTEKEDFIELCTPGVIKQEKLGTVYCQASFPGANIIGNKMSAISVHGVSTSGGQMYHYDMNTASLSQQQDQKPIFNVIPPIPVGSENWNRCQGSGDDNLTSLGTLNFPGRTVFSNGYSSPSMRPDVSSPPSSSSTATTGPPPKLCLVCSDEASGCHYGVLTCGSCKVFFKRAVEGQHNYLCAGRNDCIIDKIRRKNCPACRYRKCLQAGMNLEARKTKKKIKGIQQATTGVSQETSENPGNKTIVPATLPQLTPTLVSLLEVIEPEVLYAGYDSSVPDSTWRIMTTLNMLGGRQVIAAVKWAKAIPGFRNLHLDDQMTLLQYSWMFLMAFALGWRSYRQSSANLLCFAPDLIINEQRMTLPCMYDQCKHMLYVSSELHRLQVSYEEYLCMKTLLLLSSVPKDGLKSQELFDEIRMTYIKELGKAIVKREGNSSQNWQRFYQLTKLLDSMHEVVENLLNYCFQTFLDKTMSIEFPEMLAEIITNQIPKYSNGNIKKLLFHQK

| Structure (SMILES) | Potency [1] | activity change, negative = inhibition [2] | Potency [3] | activity change, negative = inhibition [4] | activity, negative = inhibition [5] | Potency [6] | Potency [7] | Potency [8] | Potency [9] | Potency [10] | Potency [11] | Potency [12] | activity change, negative = inhibition [3] |
| --- | --- | --- | --- | --- | --- | --- | --- | --- | --- | --- | --- | --- | --- |
| N=C(N)S[C@H]1c2ccccc2-c2cc([N+](=O)[O-])ccc21 | > 11.4 µM | -7.27% | 0.158 µM (active) | -0.855% | -2.76% | > 46 µM | > 9.22 µM | inactive | inactive | inactive |  |  |  |
| Nc1cccc(OCc2nc(N)nc(N)c2-c2ccc(Cl)cc2)c1 | > 11.4 µM | 6.37% | 0.158 µM (active) | -4.61% | 6.21% | > 46 µM | > 9.22 µM | inactive | inactive | inactive | 1.58 µM (active) |  |  |
| CC[C@H]1CC[C@H]2[C@@H]3CC=C4C[C@H](OC(C)=O)[C@@H](N)C[C@@]4(C)[C@H]3CC[C@@]12C | > 11.4 µM | 8.35% | inactive | 8.17% | -1.58% | > 46 µM | > 9.22 µM | inactive | inactive | inactive |  |  |  |
| C[C@@]12CCC(=O)C=C1CC[C@H]1[C@@H]2[C@@H](O)C[C@]2(C)[C@@H]1CC[C@@]2(O)C(=O)COC(=O)C1CCCC1 | > 11.4 µM | -7.32% | inactive | 4.12% | -0.238% | 0.0333 µM (active) | 0.61 µM (active) | inactive | inactive | inactive |  |  |  |
| O=C(CC(=O)c1ccncc1)c1ccccc1 | > 11.4 µM | 4.49% | 0.1 µM (active) | 13.8% | 4.76% | > 46 µM | > 9.22 µM | inactive | inactive | inactive | 3.16 µM (active) | 0.398 µM (active) |  |
| Cn1c(=O)c2[nH]c(SCCN3CCOCC3)nc2n(C)c1=S | > 11.4 µM | 0.183% | 0.631 µM (active) | 15.6% | 1.45% | > 46 µM | > 9.22 µM | inactive | inactive | inactive |  |  |  |
| O[C@@H](C1=C/C(=C\c2ccncc2)c2ccccc21)c1ccncc1 | > 11.4 µM | 6.34% | 0.1 µM (active) | -26.9% | -15.9% | > 46 µM | > 9.22 µM | inactive | inactive |  | 0.794 µM (active) | 0.158 µM (active) |  |
| Nc1nc(Cc2ccccc2)nc(Cc2ccccc2)c1-c1ccccc1 | > 11.4 µM | -20.1% | 1 µM (active) | 11.3% | -7.29% | > 46 µM | > 9.22 µM | inactive | inactive | inactive |  |  |  |
| CC1=NN(C(=O)c2ccncc2)C(=O)[C@@H]1N=Nc1ccc2ccccc2c1 | > 11.4 µM | -15.6% | 0.158 µM (active) | 11.9% | -4.73% | > 46 µM | > 9.22 µM | inactive | inactive | inactive |  |  |  |
| CCCCNc1nc(SC)nc2nc[nH]c12 | > 11.4 µM | 1.1% | 0.316 µM (active) | 9.44% | -3.88% | > 46 µM | > 9.22 µM | inactive | inactive | inactive |  |  |  |
| c1ccc(C[C@@H](Nc2cccnc2)c2ccccc2)cc1 | > 11.4 µM | 5.71% | 0.2 µM (active) | -11.2% | -4.39% | > 46 µM | > 9.22 µM | inactive | inactive | inactive | 3.16 µM (active) |  |  |
| CN1CCN(Cc2nc3cccc4c3c([n+]2[O-])-c2ccccc2-4)CC1 | > 11.4 µM | -4.75% | 1.26 µM (active) | 9.77% | 6.12% | > 46 µM | > 9.22 µM | inactive | inactive | inactive |  |  |  |
| Nc1nc(SCCc2ccccc2)c2[nH]cnc2n1 | > 11.4 µM | -4.07% | 3.16 µM (active) | 15.6% | -1.34% | > 46 µM | > 9.22 µM | inactive | inactive | inactive | 2.51 µM (active) | 0.631 µM (active) |  |
| O=C1NC(=O)[C@@](Cc2ccccc2)(c2cccnc2)N1 | > 11.4 µM | -12.7% |  | 9.84% | -7.87% | > 46 µM | > 9.22 µM | inactive | inactive | inactive |  |  | -17.1% [at 2.29 µM] |

From PubChem BioAssay (NCATS)
